Compounds with a hit are over-represented: about 2.9% of the library has one in this group of screens.
HSF-1 act – increases HSF-1 driven luciferase reporter signal; actives 1.7% (n = 300,000); NIH3T3-HGL HSF-1 luciferase reporter, MG132, 8 h; 100% = twice DMSO control signal; activation, % at 9 µM;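 active means mean replicate activation of at least 50% with a set share of replicates each reaching 50%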;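 further: 0% = median of the neutral control wells and 100% = twice that signal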
Hsp70 act – transcriptional activators of Hsp70. HeLa Hsp70 promoter luciferase reporter, luminescence; scaled: vehicle 0, proteasome-inhibitor control 100%. activation, % at 10 µM. actives 0.04% (n = 200,000);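 active means activation above the mean across all tested compounds plus 3 SD, cutoff set per campaign, cut at about 5.5% in these data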;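 further: 100% = MG132 at 30 µM as the positive control and 0% = DMSO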
HSF1 inh – HSF1 inhibition. NIH3T3-HGL HSE-luciferase, MG132-induced, luminescence 8 h; active compounds read low. activity change, negative = inhibition, % at 7.5 µM (by protocol). actives 0.77% (n = 300,000);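 active means more than half of replicate wells show activity change below -50%, luminescence cut by over half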;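 further: luciferase reports HSF-1 transcriptional activity via heat shock element; 0% = median of DMSO wells and -100% = zero luminescence signal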
S1P4 ag – human S1P4 receptor agonism. S1P4-expressing cell line, agonist reporter assay. activation, % at 4.98 µM. actives 0.35% (n = 220,000); in the data active means activation above about 11%;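 further: 0% = DMSO vehicle and 100% = reference agonist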
S1P4 antag – human S1P4 receptor antagonism. O95977. S1P4-expressing cells, antagonist mode, reporter read-out. inhibition, % at 4.98 µM. actives 0.26% (n = 220,000); in the data active means inhibition above about 29%;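 further: 0% = wells stimulated with agonist and 100% = vehicle wells without agonist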
S1P3 antagonist – blocks the human S1P3 receptor; Q99500; CHO S1P3 NFAT-BLA reporter, FRET fluorescence, antagonist mode; inhibition, % at 4.98 µM; actives 0.27% (n = 170,000);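 active means inhibition above the plate cutoff, the mean inhibition of test wells on that plate plus 3 SD, cut at about 28% in these data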;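 further: cells challenged with S1P at its EC80 of 0.8 µM; blue over green emission ratio from cleaved BLA substrate after 4 h stimulation; 0% = S1P-stimulated wells and 100% = unstimulated DMSO-only wells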
Target sequence (Q99500 whole entry, looked up): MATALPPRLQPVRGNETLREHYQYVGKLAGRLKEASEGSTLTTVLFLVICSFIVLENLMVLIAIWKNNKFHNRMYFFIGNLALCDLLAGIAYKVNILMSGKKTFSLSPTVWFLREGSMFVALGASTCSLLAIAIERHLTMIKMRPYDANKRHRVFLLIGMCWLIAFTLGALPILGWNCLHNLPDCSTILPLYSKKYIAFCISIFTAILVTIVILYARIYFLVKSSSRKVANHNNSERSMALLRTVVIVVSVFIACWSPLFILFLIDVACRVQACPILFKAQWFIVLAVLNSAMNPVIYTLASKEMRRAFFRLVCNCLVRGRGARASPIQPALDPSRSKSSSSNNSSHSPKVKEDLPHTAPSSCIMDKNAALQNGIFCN
Numbers without * were called inactive.

C=CCOC(=O)C1=C(C)Nc2nc3ccccc3n2C1c1ccncc1 (stereo unspecified) was read as HSF-1 act 62*, Hsp70 act 0, HSF1 inh 46, S1P4 ag -2, S1P4 antag 4 and S1P3 antagonist 8.
For CC(C)c1ccc(OCC(=O)NC(=S)Nc2ccc3c4c(cccc24)CC3)cc1 the results were HSF-1 act 68*, Hsp70 act 0, HSF1 inh 20, S1P4 ag 0 and S1P4 antag -3.
`Cc1ccc(Oc2ccccc2NC(=O)C2=COCCO2)cc1` gave HSF-1 act 12 and HSF1 inh 6.
Screening CC(=O)N1CCN(c2ccc(S(C)(=O)=O)cc2[N+](=O)[O-])CC1 returned HSF-1 act -19, Hsp70 act 0, HSF1 inh -1, S1P4 ag 1, S1P4 antag -11 and S1P3 antagonist -23.
For CC(=O)c1ccc(S(=O)(=O)N(C)C(C)CCc2ccco2)cc1 (stereo unspecified) the results were HSF-1 act -10 and HSF1 inh -2.
Screening N#C/C(=C\c1ccc(N2CCOCC2)o1)C(=O)NC1CCCCC1 returned HSF-1 act 6, HSF1 inh 2, S1P4 ag 0, S1P4 antag 5 and S1P3 antagonist 10.
Cc1ccc(-n2cc(-c3ccc([N+](=O)[O-])cc3)[nH]c2=S)c(C)c1 was read as HSF-1 act inconclusive, Hsp70 act 0, HSF1 inh 28, S1P4 ag 1, S1P4 antag -35 and S1P3 antagonist 0.
For O=C(CSc1nnc2c(Cl)cc(C(F)(F)F)cn12)N(Cc1ccccc1)Cc1ccccc1 the results were HSF-1 act 105*, Hsp70 act 0, HSF1 inh 57, S1P4 ag 1, S1P4 antag -3 and S1P3 antagonist -6.
O=C1C=CC(=O)N1CCCCCCN1C(=O)C=CC1=O was read as Hsp70 act 0, S1P4 ag 0, S1P4 antag 79* and S1P3 antagonist 5.
For Cc1cccc(OCC(=O)Nc2ccc3c(C)cc(=O)oc3c2)c1 the results were HSF-1 act 6, Hsp70 act 0, HSF1 inh -3, S1P4 ag 1, S1P4 antag 3 and S1P3 antagonist 8.
For O=C(Nc1ccc2c(c1)CCC2)c1cccc(OC(F)F)c1 the results were HSF-1 act 82* and HSF1 inh 48.
For Cn1c(CN2CCCCC2)nc2cc(NS(=O)(=O)c3ccc(Cl)cc3)ccc21 the results were HSF-1 act 11, Hsp70 act 0, HSF1 inh 0, S1P4 ag 1, S1P4 antag -9 and S1P3 antagonist 21.
CCOC(=O)N1CCC(NC(=O)c2ccc(CS(=O)c3cccc(Cl)c3)o2)CC1 (stereo unspecified) was read as HSF-1 act 13 and HSF1 inh 2.
For CC(Sc1nnnn1C)C(=O)Nc1ccc(Oc2ccccc2)cc1 (stereo unspecified) the results were HSF-1 act -74, Hsp70 act -1, HSF1 inh -68*, S1P4 ag 1, S1P4 antag 16 and S1P3 antagonist -28.
`COc1ccc(/C=C/C(=O)N2CC(C)OC(C)C2)cc1OC` (stereo unspecified) gave HSF-1 act 4 and HSF1 inh -1.
For O=C(N1CCCC1)N1CCN(S(=O)(=O)c2ccccc2)CC1 the results were HSF-1 act 5 and HSF1 inh -2.
`COc1ccc(N(C)C(=O)c2oc(=O)c3ccccc3c2-c2ccccc2)c(OC)c1` gave HSF-1 act -85, HSF1 inh -79*, S1P4 ag 0, S1P4 antag -2 and S1P3 antagonist 2.
For COc1ccc2nc(Cl)c(C#N)cc2c1 the results were HSF-1 act -72, Hsp70 act 0, HSF1 inh -65*, S1P4 ag 0, S1P4 antag -17 and S1P3 antagonist 1.
Screening O=C(NNc1c2ccccc2nc2ccccc12)c1cccc(O)c1 returned HSF-1 act 29, Hsp70 act 0, HSF1 inh 15, S1P4 ag 1, S1P4 antag -5 and S1P3 antagonist -1.
`Cc1ccc(NC(=O)c2ccc(Nc3c([N+](=O)[O-])cc([N+](=O)[O-])cc3[N+](=O)[O-])cc2)cc1` gave HSF-1 act -72, Hsp70 act 0, HSF1 inh -71*, S1P4 ag 1, S1P4 antag -3 and S1P3 antagonist 10.
COc1ccc(Oc2ccc(/C=C/C(=O)c3ccc(O)cc3)cc2[N+](=O)[O-])cc1 was read as HSF-1 act 77*, Hsp70 act 0, HSF1 inh 34, S1P4 ag 1, S1P4 antag 25 and S1P3 antagonist 9.
For C/C=C/C=C/C(=O)Nc1nccs1 the results were HSF-1 act 36, Hsp70 act 0, HSF1 inh 20, S1P4 ag 2, S1P4 antag -9 and S1P3 antagonist -12.
For CC1COc2ccccc2N1S(=O)(=O)c1ccc(Cl)cc1 (stereo unspecified) the results were HSF-1 act 0, Hsp70 act 0, HSF1 inh -4, S1P4 ag 1, S1P4 antag -7 and S1P3 antagonist 7.
